Screens: PubChem, National Center for Advancing Translational Sciences (NCATS)
Only some compounds are listed: those with a hit (about 12% of all), similar ones and a draw of the others.
Sfp inh: Sfp phosphopantetheinyl transferase inhibition; Q9F4F7; Biochemical Sfp PPTase activity, qHTS; Potency, µM, for the others: largest response in the series, negative = inhibition, hits mostly inhibitors; 3.5% of 310,000 active; AID 1490;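 further: the enzyme is Sfp with the accession as filed and its product quenches rhodamine fluorescence; 0% = enzyme reaction without inhibitor and -100% = no enzyme wells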
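Compounds were incubated with enzyme (final 15 nM) for 15 min at room temperature before substrate addition started the reaction. Fluorescence at 525 nm excitation, 598 nm emission was recorded immediately and after 30 minutes.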
BAZ2B inh: inhibitors of human BAZ2B bromodomain; 4.4% of 360,000 active; AID 504333; Potency, µM (top dose mostly 114 µM), without a hit: at the top dose activity change, negative = inhibition, actives largely listed as inhibitors; AlphaScreen BAZ2B-H3K14Ac peptide displacement; further: on the % scale 0 is the no-effect control and ±100 the full control effect; nearly all actives have a fitted effect of over 60% in size
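Inhibition is scored as reduced AlphaScreen emission. The BAZ2B/b-H3(5-23)K14Ac complex (50 nM each) in PBS pH 7.4, 0.01% Tween-20 meets compound (up to 110 uM) for 30 min at RT before bead addition.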
HP1b chromo inh: inhibitors of HP1-beta chromodomain binding to methylated histone tails; AlphaScreen HP1-beta / biotin-H3K9me3 peptide binding; 0.56% of 390,000 active; P83916; Potency, µM (titrated, usually from 114 µM), without a hit: at the top dose activity change, negative = inhibition, most hits filed as inhibitors; further: nearly all actives have a fitted effect of over 70% in size
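HP1-beta protein (50 nM final) preincubated 30 min at room temperature with biotinylated H3(1-18)K9me3 peptide (50 nM) in PBS pH 7.4, 0.01% Tween-20, then compound added for 30 min. AlphaScreen streptavidin donor/nickel chelate acceptor beads (10 ug/mL final), 30 min dark, luminescence read.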
JMJD2A Tudor inh: blocks the human JMJD2A Tudor domain; O75164; AlphaScreen JMJD2A-Tudor / H3K4me3 peptide binding; Potency, µM (series often up to 114 µM), for inactives: at the highest dose activity change, negative = inhibition, usual class: inhibitors; 4.4% of 390,000 active; AID 504339; further: on the % scale 0 is the no-effect control and ±100 the full control effect; nearly all actives have a fitted effect of over 50% in size
G9a block: G9a (human) methyltransferase inhibition. 8.8% of 350,000 active. G9a H3K9 monomethylation, AlphaScreen, 2 h. Potency, µM (top dose mostly 102 µM), without a hit: at the top dose activity, negative = inhibition, actives largely listed as inhibitors. Q96KQ7; further: on the % scale 0 is the no-effect control and ±100 the full control effect; nearly all actives have a fitted effect of over 75% in size
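AlphaScreen detection with an anti-monomethyl H3K9 antibody quantified product after a 2 h room-temperature reaction containing 500 nM biotinylated H3K9 peptide, 20 µM SAM and 20 nM enzyme, which had been preincubated 15 min with compound.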
L3MBTL1 block: L3MBTL1 (human) inhibition; Potency, µM (titrated, usually from 57.1 µM), inactives show at the top dose activity, negative = inhibition, hits mostly inhibitors; Q9Y468; 0.66% of 230,000 active; AlphaScreen L3MBTL1–H3K9me1 peptide binding; further: on the % scale 0 is the no-effect control and ±100 the full control effect; nearly all actives have a fitted effect of over 60% in size
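L3MBTL1 50 nM + b-AHA-H3(1-15)K9me1 75 nM, 30 min RT; compound added, 30 min RT; streptavidin donor/Ni-chelate acceptor beads 10 ug/mL each final, 30 min RT dark; AlphaScreen read.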
Numbers without * were called inactive; ? = inconclusive; / = no result shown; [ ] = remark or other dose. The call rests on the fitted dose curve; in most records, active means well fitted curve in the direction sought with a large enough effect; inconclusive means small, poorly fitted or top-dose-only effect, or another doubt; inactive means no such curve, though single readings can be large; an effect the other way counts as inactive or inconclusive. Potency means the concentration at half of the fitted maximal effect.

SMILES | Sfp inh | BAZ2B inh | HP1b chromo inh | JMJD2A Tudor inh | G9a block | L3MBTL1 block
CC1CCCCN1C(=O)c1ccc(OC2CCN(S(=O)(=O)N(C)C)CC2)cc1 (stereo not given) | 9% | -5% | 35% | -6% | 2% | 0%
O=C(NCCCN1CCOCC1)c1ccc2c(c1)N(Cc1ccc(F)cc1)CCS2 | -11% | ? | 19% | ? | 45µM* | /
O=C(c1ccc2ncsc2c1)N1CCCCC1 | -22% | 3% | 44% | -11% | -3% | /
CCn1cc(C(=O)NCCc2ccc(Cl)cc2)c(=O)c2cc(S(=O)(=O)N(C)C3CCCCC3)ccc21 | / | / | 0% | -28% | -25%[59 µM] | /
CC(C)(C)OC(=O)NCCCC1=CC2=CC(=O)C(C)(OC(=O)c3ccc(Cl)nc3)C(=O)C2=CO1 (stereo not given) | -2% | / | / | / | / | /
CCOc1ccc(-c2nn(-c3ccccc3)cc2C2NC(=O)NC(C)=C2C(=O)OC(C)C)cc1 (stereo not given) | / | -4% | 25% | -29% | ? | /
CS(=O)(=O)NN1C(=O)c2ccccc2NC1c1cccs1 (stereo not given) | 20% | 12% | 8% | 3.5µM* | -34% | /
O=C(CCNC(=O)c1ccccc1)N=Nc1c(O)[nH]c2ccccc12 | 10% | -15% | / | / | 6% | 2%
Cc1cccc(-c2noc(-c3ccccc3C(=O)NCc3ccco3)n2)c1 | 40µM* | 50µM* | 5% | ? | ? | -13%
CCc1ccc(S(=O)(=O)O)cc1 | 21% | / | / | / | -47%[12.7 µM] | /
CCCCN(CC)C(=S)Nc1ccc2nc(N3CCN(C)CC3)cc(C)c2c1 | -12% | ? | -1%[57 µM] | ? | 40µM* | /
COc1ccc(Nc2nc(N)nc(CN(C)C3CCCCC3)n2)cc1 | 2% | 32µM* | 13% | 45µM* | 4% | ?
O=C1CS/C(=N\NC(=O)c2ccccc2)N1 | -11% | -36% | 31% | ? | 2.5µM* | 2%
Cc1cc(C)c(S(=O)(=O)NCCc2sc3nc(-c4ccc(F)cc4)nn3c2C)c(C)c1 | / | -2% | 26% | -13% | 5%[59 µM] | /
CC(=O)N1c2c(cc(Br)cc2S(=O)(=O)N2CCN(C(=O)c3ccco3)CC2)CC1C (stereo not given) | 22% | -1% | -10% | 22µM* | ? | 11%
CCn1c(-c2ccc(-c3ccccc3)cc2)c[nH]c1=S | 9% | -29% | 21% | -36% | ? | /
COc1ccc(-n2ncc(C(=O)NCc3ccc4c(c3)OCO4)c2C2CCN(C(=O)OC(C)(C)C)CC2)cc1 | / | -8%[57.1 µM] | 11% | -33% | -37%[59 µM] | /
CCn1ccnc1CN(C)Cc1cn(-c2cccc(C)c2)nc1-c1cccc(F)c1 | 45µM* | 35µM* | ? | 50µM* | 11µM* | -25%
CC1NC(=O)C(N)CNC(=O)C(C2CCN=C(N)N2)NC(=O)/C(=C/NC(N)=O)NC(=O)C(CNC(=O)CC(N)CCCN)NC1=O (stereo not given) | 4% | / | / | / | / | /
Cc1ccc(NCc2cc3cc4c(cc3n(CC(=O)Nc3ccc(C)cc3)c2=O)OCCO4)cc1 | / | -21% | 35% | 0% | ? | /
COc1cc(N2Cc3ccccc3C2)ccc1C=O | -4% | -2% | 10% | -23% | 32µM* | -12%
O=C1C2CCCCN2C(=O)N1CCCCN1CCN(c2cccc(Cl)c2)CC1 (stereo not given) | -1% | -20% | 8% | -25% | ? | 11%
O=C(CCO)c1ccc(O)cc1 | -7% | 13µM* | ? | 20µM* | ? | 3.5µM*
CCCCOC(=O)CSC1=C(C#N)C(c2ccccc2OCC)C(C#N)C(=O)N1 (stereo not given) | -9% | 50µM* | -3% | -36% | 29%[0.501 µM] | -5%
COC(=O)c1ccc(NC(=O)CC2C(=O)N(c3ccc(C)cc3)C(=O)N2Cc2ccc(OC)cc2)cc1 (stereo not given) | / | -10% | -7% | -19% | -6%[59 µM] | /
SMILES | Sfp inh | BAZ2B inh | HP1b chromo inh | JMJD2A Tudor inh | G9a block | L3MBTL1 block
Cc1[nH]c2ccccc2c1-c1csc(NC(=O)CN2CCOCC2)n1 | 1% | 79µM* | 17% | ? | 35µM* | -7%[11.4 µM]
COc1ccc(C/C(C)=N/Nc2nc(C)cc(=O)[nH]2)cc1 | 50µM* | -2% | 31% | -15% | 40µM* | /
NC(=O)c1c(NC(=S)Nc2ccccc2)sc2c1CCCC2 | 56µM* | -31% | -25% | ? | 6.3µM* | -4%
N[C@H](C(=O)O)[C@H]1C[C@H]1C(=O)O | -13% | / | / | / | 44%[59 µM] | /
COc1ccc(NC(=O)N(C(C)C)C2CCN(C(C)=O)CC2)c(OC)c1 | / | 3% | 39% | -9% | -41%[59 µM] | /
CCc1cccc(NC(=O)CCNS(=O)(=O)c2ccc3c(c2)CCN3C(C)=O)c1 | / | / | 59% | -1% | 6%[59 µM] | /
COc1cc(C2C(=O)N(C3CCCCC3)CC(=O)N2C2CCCC2)ccc1OC(C)C (stereo not given) | / | 3% | 13% | -2% | 7%[59 µM] | /
CCSc1nn(CC(=O)Nc2cccc(CC)c2)c(N)c1S(=O)(=O)c1ccccc1 | / | ? | 11% | -28% | -29%[59 µM] | /
O=C(C1CC(=O)N(c2ccccc2)C1)N1CCC(c2nc3ccccc3[nH]2)CC1 (stereo not given) | / | -2% | 28% | -14% | 45µM* | 6%
CC(C)CCNC(=O)c1cccc(S(=O)(=O)N2CCc3ccccc32)c1 | -7% | -3% | 39% | -3% | -4%[59 µM] | /
CC(=O)NC(=S)Nc1ccccc1N1CCCCC1 | -18% | -27% | 26%[57 µM] | -8% | 50µM* | -3%
O=C(COc1ccc(F)cc1)Nc1nc(-c2ccccn2)cs1 | / | ? | 1% | 79µM* | 45µM* | -8%
COc1ccc(C2C(C(C)=O)=C(O)C(=O)N2c2nccs2)c(OC)c1 (stereo not given) | 10% | ? | 46% | -2% | 40µM* | -10%
Cc1cc(-c2nnc(SCC(=O)Nc3ccccn3)o2)no1 | 14% | -12% | 19% | ? | 41%[59 µM] | /
CCc1ccc(-c2nc3c(c(SCc4ccccc4F)n2)Cc2c(CO)cnc(C)c2O3)cc1 | / | -16% | 9% | -30% | -6%[59 µM] | /
CC1CCCN(CC(=O)Nc2ccc(S(=O)(=O)N3CCCCC3)cc2)C1 (stereo not given) | 17% | 6% | 26% | -13% | -7%[59 µM] | 6%
COc1ccc(-c2cc(C(=O)Nc3sc4c(c3C(N)=O)CCC(C)C4)no2)cc1 (stereo not given) | / | 0% | 48% | 1% | -1%[59 µM] | /
CCOC(=O)C1(C)NC(c2ccccc2F)C2C(=O)N(c3cccc(C(C)=O)c3)C(=O)C21 (stereo not given) | 7% | 19% | ? | 35µM* | 13% | 4%
COc1cccc(Nc2ccccc2C(=O)O)c1 | 11% | ? | 13% | -17% | 40µM* | 5%
